# From PubChem BioAssay (Tox21)
# Records with an inconclusive call do not appear. Calls of active or inactive are those of the source. The call rests on the fitted dose curve; in most records, active means well fitted cell-killing curve with a large enough effect in the repeat runs; inconclusive means weak or mixed curves, or effect the other way; inactive means flat fitted curve, though single readings scatter.
# Experiment: qHTS RealTime-Glo MT Cell Viability Assay in HepG2 cells - 40 hour (AID 1224870); further: nearly all actives have a fitted effect of over 50% in size
# Conditions: RealTime-Glo luminescence; series mostly up to 76.8 µM; activity change, negative = cytotoxic: at the top concentration
# Description: National Center for Advancing Translational Sciences [NCATS]
# NIH Chemical Genomics Center [NCGC]
# U.S. Environmental Protection Agency [EPA]
# National Institutes of Environmental Health Sciences [NIEHS]
# National Toxicology Program [NTP]
# U.S. Food and Drug Administration [FDA]
# Measure of cell viability is critical in the cell-base assay. Analysis of cell viability is necessary for the characterization of cell responses to cytotoxic drugs and environmental stress. A RealTime-Glo MT Cell Viability Assay to monitor cell viability in real time of continues cell culture during 40 hours of compound treatment was used to screen Tox21 10K library compounds in HepG2 cells. The RealTime-Glo MT Cell Viability Assay is a nonlytic, homogeneous, bioluminescent method to measure cell viability in real time using a simple, plate-based method. The assay involves adding NanoLuc luciferase and a cell-permeant prosubstrate to cells in culture. Viable cells reduce the proprietary prosubstrate to generate a substrate for NanoLuc luciferase. This substrate diffuses from cells into the surrounding culture medium, where it is rapidly used by the NanoLuc Enzyme to produce a luminescent signal. The signal correlates with the number of viable cells, making the assay well suited for cytotoxicity studies.
# Tox21 Assay Protocol Summary:
# The mixture of HepG2 cell suspension and reagents were dispensed at 600cells/6 ul/well in 1536-well tissue culture treated black solid bottom plates using a Multidrop dispenser. After the assay plates were incubated at a 37 C/5% CO2 incubator for 5 hours, 23 nL of compounds dissolved in DMSO, positive and negative controls was transferred to the assay plate by a pintool work station. The plates were incubated at 37 C for 40 hours. The luminescence intensity were measured at 0h, 8h, 16h, 24h, 32h and 40h time points using ViewLux plate reader during compound treatment.
# On the % scale 0 is the no-effect control and ±100 the full control effect; potency means the concentration at half of the fitted maximal effect.
SMILES,"activity change, negative = cytotoxic",Potency
Cc1ccccc1S(N)(=O)=O,0.385% (inactive),
CN=C(N)NC(=O)Nc1c(C)cccc1C,1.1% [at 35.3 µM] (inactive),
CCCCCCCCCCCSCC(=O)O,0.717% (inactive),
COC(=O)c1sccc1S(N)(=O)=O,-3.01% (inactive),
C[C@@H]1[C@H](O)[C@@H](C)/C=C/C=C\C=C\C=C\C=C\C=C\C=C\[C@H](O[C@@H]2O[C@H](C)[C@@H](O)[C@H](N)[C@@H]2O)C[C@@H]2O[C@](O)(C[C@@H](O)C[C@@H](O)[C@H](O)CC[C@@H](O)C[C@@H](O)CC(=O)O[C@H]1C)C[C@H](O)[C@H]2C(=O)O (stereo in doubt),-1.84% (inactive),
COc1ccc(CCN(C)CCCN2CCc3cc(OC)c(OC)cc3CC2=O)cc1OC,0.348% [at 35.3 µM] (inactive),
O=C(CCS)OCC(COC(=O)CCS)(COC(=O)CCS)COC(=O)CCS,2.82% (inactive),
O=C1CC[C@@H](C(=O)O)N1,0.0722% [at 35.3 µM] (inactive),
CNc1c2c(nn1C)CCCC2,-2.72% [at 35.3 µM] (inactive),
CCN(Cc1cccc(S(=O)(=O)O)c1)c1ccc(C(=C2C=CC(=[N+](CC)Cc3cccc(S(=O)(=O)O)c3)C=C2)c2ccccc2S(=O)(=O)[O-])cc1,-3.37% [at 35.3 µM] (inactive),
CC12CC3CC(C)(C1)CC(N)(C3)C2,0.19% [at 35.3 µM] (inactive),
CCOC(=O)c1ccc(NC(=O)CN2CCCCC2)cc1,1.11% [at 35.3 µM] (inactive),
CCN(CC)C(=O)/C(C#N)=C/c1cc(O)c(O)c([N+](=O)[O-])c1,-8.31% [at 35.3 µM] (inactive),
O=[N+]([O-])c1ccc2ncccc2c1,2.49% (inactive),
O=c1[nH][nH]c(=O)c2cc([N+](=O)[O-])ccc12,-1.55% (inactive),
CCN(CC)c1ccc(C(=C2C=CC(=[N+](CC)CC)C=C2)c2ccc(S(=O)(=O)O)cc2S(=O)(=O)[O-])cc1,-7.69% (inactive),
Cc1ccc2c(c1)CCCN2,1.41% (inactive),
CC1=CC[C@@H]2C[C@H]1C2(C)C,1.07% [at 15.8 µM] (inactive),
COC(=O)Nc1nc2ccc(C(=O)C3CC3)cc2[nH]1,-16.1% [at 35.3 µM] (inactive),
COc1ccc(C(=O)NCc2ccc(OCCN(C)C)cc2)cc1OC,-0.439% [at 35.3 µM] (inactive),

SMILES,"activity change, negative = cytotoxic",Potency
COC(OC)OC,-2.55% (inactive),
O=C1c2ccccc2C(=O)c2c(O)ccc(O)c21,-3.84% (inactive),
c1ccc2sc(SSc3nc4ccccc4s3)nc2c1,-0.0307% [at 15.8 µM] (inactive),
O=C(O)CNC(=O)c1ccccc1I,1% [at 35.3 µM] (inactive),
CCSC(=O)N(CC)CC,2.09% (inactive),
COc1ccc(N)c([N+](=O)[O-])c1,-0.765% (inactive),
Cc1ccc2c(c1[N+](=O)[O-])C(=O)c1ccccc1C2=O,11.1% [at 35.3 µM] (inactive),
CC(C)OC(=O)c1ccccc1C(=O)OC(C)C,1.42% (inactive),
Cc1c(C2(c3cc(Br)c(O)c(Br)c3C)OS(=O)(=O)c3ccccc32)cc(Br)c(O)c1Br,-8.01% (inactive),
CC(C)C1CCC(C(=O)N[C@H](Cc2ccccc2)C(=O)O)CC1 (stereo not given in full),2.54% [at 35.3 µM] (inactive),
C=C(C)c1ccccc1,-0.503% (inactive),
CCCCOC(=O)CCCCC(=O)OCCCC,2.01% (inactive),
C[C@H](CS)C(=O)N1CCC[C@H]1C(=O)O,-0.345% [at 35.3 µM] (inactive),
CSSc1ccoc1C,4.57% (inactive),
CCCCCc1ccco1,-0.826% [at 35.3 µM] (inactive),
Cc1cccc(C)c1NC(=O)c1cc(S(N)(=O)=O)c(Cl)cc1O,3.92% [at 35.3 µM] (inactive),
CCN(CC)CCOc1ccccc1C(=O)CCc1ccccc1,0.136% [at 35.3 µM] (inactive),
O[C@@H](CNC[C@H](O)[C@H]1CCc2cc(F)ccc2O1)[C@@H]1CCc2cc(F)ccc2O1,,15.1 µM (active)
Cc1ccc(Nc2c(F)cccc2Cl)c(CC(=O)O)c1,1.21% [at 35.3 µM] (inactive),
Cc1ccc(N(CCO)CCO)cc1,-1.5% (inactive),
